Measurements reported in PubChem BioAssay (NCATS).
Inconclusive results are not listed. Values without a mark were called inactive. Calls of active or inactive are those of the source. The call rests on the fitted dose curve; in most records, active means well fitted cell-killing curve with a large enough effect; inconclusive means small, poorly fitted or top-dose-only effect, or effect the other way; inactive means no such curve, though single readings can be large or run the other way.

How the values were obtained:
[1] = Viability qHTS for spleen associated tyrosine kinase inhibitor (SYKi) naive MV4-11 cells (AID 1963823); further: nearly all actives have a fitted effect of over 40% in size
Summary of the method: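 Cells: MV4-11, SYK inhibitor naive, 500 per well. Treatment: library compounds, 72 hr, 37 C, 5% CO2. Read-out: CellTiter-Glo luminescence after 10 min RT.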

[2] = Viability qHTS for spleen associated tyrosine kinase inhibitor (SYKi) drug resistant MV4-11 cells (AID 1963824); further: nearly all actives have a fitted effect of over 35% in size
Summary of the method: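 SYK-inhibitor-resistant MV4-11 AML cells were seeded at 500 per well onto compound and cultured 72 hours (37 °C, 5% CO2). CellTiter-Glo was then added, and after 10 min at room temperature, luminescence gave viability.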
Potency means the concentration at half of the fitted maximal effect.

SMILES | Potency [1] | Potency [2] | viability (% of control) [1] | viability, % of control [2]
CC(=O)C1=C(O)C=C2Oc3c(C(C)=O)c(O)c(C)c(O)c3[C@]2(C)C1=O | inactive | inactive | – | –
CC1=C2CC(=O)C(C)CC/C=C(\C)CC2OC1=O (configuration not stated) | inactive | inactive | – | –
C=C1C(=O)O[C@@H]2C[C@@]3(C)CCCC(=C)[C@]3(O)C[C@H]12 | 5.8 µM (active) | 2.59 µM (active) | – | –
CCCCNc1ncc(C(=O)NCc2ccc(-n3ccnc3)cc2)c(NC2CCC(O)CC2)n1 (configuration not stated) | 0.092 µM (active) | 0.259 µM (active) | – | –
CC1(C)CC[C@]2(C(=O)OC3OC(CO)C(O)C(O)C3O)CC[C@]3(C)C(=CCC4[C@@]5(C)CC[C@H](OC6OC(C(=O)O)C(O)C(OC7OC(CO)C(O)C(O)C7O)C6O)C(C)(C)C5CC[C@]43C)C2C1 (some centres not stated) | – | – | 77.3% [at 9.25 µM] | 96.9% [at 9.25 µM]
CC(=O)c1ccc2c(c1)[C@H](NC(=O)c1ccc(F)c(Cl)c1)[C@H](O)C(C)(C)O2 | inactive | inactive | – | –
CCN(CC)CCCCNc1ncc2cc(-c3c(Cl)cccc3Cl)c(NC(=O)NC(C)(C)C)nc2n1 | 0.517 µM (active) | 0.58 µM (active) | – | –
Nc1ncnc2c1c(I)cn2[C@@H]1C[C@H](N)[C@@H](O)[C@H]1O | 2.91 µM (active) | 6.51 µM (active) | – | –
COC1OC(=O)C2=C1C1(C)CCCC(C)(C)C1CC2O (configuration not stated) | inactive | inactive | – | –
Cc1nc(Nc2cnn(C3CCNCC3)c2)nc2c1N(C)C(=O)c1cc3ccccc3cc1N2C | 3.66 µM (active) | 6.51 µM (active) | – | –
COC(=O)N/N=C/c1c[n+]([O-])c2ccccc2[n+]1[O-] | inactive | inactive | – | –
